Measurements published in PubChem BioAssay (NCI).
This is part of a sample that, as a whole, favours compounds with a hit. Of some 79,000 tested, about 15% had one in any assay. Calls of active or inactive are those of the source. Rule as the data show it: active = growth inhibition above about 70%; inactive = the rest.

Legend:
[1] = NCI Yeast Anticancer Drug Screen. Data for the sgs1 strain (AID 173);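 also: 0% = growth of vehicle-only control cultures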; settings: S. cerevisiae sgs1 mutant, hits give high values
Procedure, shortened: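 Compounds applied to genetically altered yeast; growth compared with vehicle-treated cultures to give % inhibition.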

[2] = NCI Yeast Anticancer Drug Screen. Data for the rad18 strain (AID 177); settings: S. cerevisiae rad18 mutant growth inhibition, hits give high values
Procedure, shortened: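 Compounds are applied to a repair-deficient yeast strain, and growth is compared with that of vehicle-treated cultures to give percent inhibition.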

[3] = NCI Yeast Anticancer Drug Screen. Data for the wt1 strain (AID 149);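 also: 0% = growth of vehicle-treated wt1 cultures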; settings: S. cerevisiae wt1 strain (SPY 50644) growth inhibition, hits give high values
Procedure, shortened: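 Measured: growth of wt1 yeast under compound versus vehicle treatment, reported as inhibition.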

[4] = NCI Yeast Anticancer Drug Screen. Data for the rad50EPP+ strain (AID 151);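 also: 0% = growth of vehicle-treated control cultures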; settings: S. cerevisiae rad50 mutant strain, hits give high values
Procedure, shortened: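 rad50EPP+ yeast treated with test compounds. Readout: growth vs vehicle control.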

[5] = NCI Yeast Anticancer Drug Screen. Data for the mgt1 strain (AID 153); settings: S. cerevisiae mgt1 mutant growth inhibition, hits give high values
Procedure, shortened: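 Growth inhibition relative to vehicle controls was scored for the mgt1 yeast strain after compound exposure.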

[6] = NCI Yeast Anticancer Drug Screen. Data for the rad50 strain (AID 155);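 also: 0% = growth of vehicle-only cultures of the same strain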; settings: S. cerevisiae rad50 strain growth inhibition, hits give high values
Procedure, shortened: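 Growth of the mutant yeast was measured after compound exposure and referenced to vehicle-treated cultures.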

[7] = NCI Yeast Anticancer Drug Screen. Data for the mec2-1 strain (AID 157); settings: S. cerevisiae mec2-1 strain, hits give high values
Procedure, shortened: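 Growth inhibition is read against vehicle-treated controls after compound exposure of the mec2-1 yeast strain, which is defective in DNA damage repair or cell cycle control.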

[8] = NCI Yeast Anticancer Drug Screen. Data for the rad14 strain (AID 159);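 also: 0% = growth of vehicle-treated control cultures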; settings: S. cerevisiae rad14 strain growth inhibition, hits give high values
Procedure, shortened: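 Here, inhibition of yeast growth was measured after compound exposure, using a strain with a genetic defect in DNA damage repair and vehicle-treated cultures as the reference.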

[9] = NCI Yeast Anticancer Drug Screen. Data for the sgs1 mgt1 strain (AID 161);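 also: 0% = growth of cultures given vehicle only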; settings: S. cerevisiae sgs1 mgt1 strain, hits give high values
Procedure, shortened: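 Yeast cells carrying a defined DNA-repair defect were exposed to test compounds. Growth inhibition was measured relative to vehicle-treated controls.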

[10] = NCI Yeast Anticancer Drug Screen. Data for the CLN2oe strain (AID 163);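 also: 0% = growth of vehicle-only control cultures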; settings: S. cerevisiae CLN2oe strain, hits give high values
Procedure, shortened: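 Compound-treated yeast; growth vs vehicle ctrl = % inhibition. Genetically altered strain (cell-cycle control).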

[11] = NCI Yeast Anticancer Drug Screen. Data for the cln2 rad14 strain (AID 165);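 also: 0% = growth equal to vehicle treated cultures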; settings: S. cerevisiae cln2 rad14 strain, hits give high values
Procedure, shortened: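 Growth inhibition, relative to vehicle-treated controls, is the read-out. The test organism is a yeast strain with defined genetic alterations, cln2 rad14.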

[12] = NCI Yeast Anticancer Drug Screen. Data for the bub3 strain (AID 167); settings: S. cerevisiae bub3 mutant strain, hits give high values
Procedure, shortened: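 Whole-cell yeast assay. The mutant strain was incubated with compounds, and growth inhibition was determined by comparison with vehicle-treated cells.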

[13] = NCI Yeast Anticancer Drug Screen. Data for the wt2 strain (AID 169);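 also: 0% = growth of vehicle-treated yeast cultures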; settings: S. cerevisiae wt2 strain growth inhibition, hits give high values
Procedure, shortened: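 Compound exposure of yeast; growth compared with vehicle controls; inhibition reported.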

[14] = NCI Yeast Anticancer Drug Screen. Data for the mlh1 strain (AID 171);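 also: 0% = growth of vehicle-treated control cultures of the same strain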; settings: S. cerevisiae mlh1 strain growth inhibition, hits give high values
Procedure, shortened: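 Compounds are applied to a genetically altered yeast strain, and its growth is compared with that of vehicle-treated cultures to give percent inhibition.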

[15] = NCI Yeast Anticancer Drug Screen. Data for the mlh1 rad18 strain (AID 175); settings: S. cerevisiae mlh1 rad18 strain growth inhibition, hits give high values
Procedure, shortened: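 Cells of a genetically altered yeast strain, deficient in DNA damage repair, were treated with compound. Their growth was then compared with that of vehicle-treated cultures to give inhibition.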

[16] = NCI Yeast Anticancer Drug Screen. Data for the rad52 strain (AID 147);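 also: 0% = growth of vehicle-treated control cultures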; settings: S. cerevisiae rad52 mutant growth inhibition, hits give high values
Procedure, shortened: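 DNA repair-defective yeast; compound exposure; growth scored against vehicle controls.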

[17] = at 5.0 µM (retest, dose inferred, filed as 0.5)
[18] = at 50.0 µM (retest, dose inferred, filed as 5.0)

Measured: growth inhibition

CCN(CC)CCN(C)CCc1ccc(Br)cc1
active: [1]; at 33.0 µM 85% | [1]; at 100.0 µM 94% | [2]; at 100.0 µM 91%
inactive: [1]; at 1.2 µM 10% | [1]; at 3.7 µM 23% | [1]; at 11.0 µM 49% | [2]; at 1.2 µM 11% | [2]; at 3.7 µM 32% | [2]; at 11.0 µM 54% | [2]; at 33.0 µM 66%

OCC(CO)C(c1cccc2ccccc12)c1cccc2ccccc12
inactive: [3]; at 1.2 µM -5% | [3]; at 3.7 µM 1% | [4]; at 1.2 µM 0% | [4]; at 3.7 µM 3% | [4]; at 11.0 µM 10% | [4]; at 33.0 µM 13% | [4]; at 100.0 µM -2% | [5]; at 1.2 µM -1% | [5]; at 3.7 µM 9% | [6]; at 1.2 µM 4% | [6]; at 3.7 µM 40% | [6]; [17] 19% | [7]; at 1.2 µM -1% | [7]; at 3.7 µM 21% | [7]; [17] 4% | [8]; at 1.2 µM 0% | [8]; at 3.7 µM 20% | [9]; [17] 6% | [10]; at 1.2 µM -2% | [10]; at 3.7 µM 28% | [11]; [17] 2% | [12]; at 1.2 µM -1% | [12]; at 3.7 µM 9% | [12]; [17] -1% | [13]; at 1.2 µM -4% | [13]; at 3.7 µM 3% | [14]; at 1.2 µM 0% | [14]; at 3.7 µM 11% | [1]; at 1.2 µM 1% | [1]; at 3.7 µM 15% | [15]; [17] 7% | [2]; at 1.2 µM 7% | [2]; at 3.7 µM 53%
active: [3]; at 11.0 µM 98% | [3]; at 33.0 µM 99% | [3]; at 100.0 µM 94% | [5]; at 11.0 µM 98% | [5]; at 33.0 µM 99% | [5]; at 100.0 µM 93% | [6]; at 11.0 µM 98% | [6]; at 33.0 µM 98% | [6]; [18] 99% | [6]; at 50.0 µM 99.3% | [6]; at 100.0 µM 88% | [7]; at 11.0 µM 98% | [7]; at 33.0 µM 99% | [7]; [18] 99% | [7]; at 50.0 µM 99.2% | [7]; at 100.0 µM 92% | [8]; at 11.0 µM 99% | [8]; at 33.0 µM 99% | [8]; at 100.0 µM 90% | [9]; [18] 100% | [9]; at 50.0 µM 99.2% | [10]; at 11.0 µM 99% | [10]; at 33.0 µM 99% | [10]; at 100.0 µM 88% | [11]; [18] 97% | [11]; at 50.0 µM 99.2% | [12]; at 11.0 µM 98% | [12]; at 33.0 µM 99% | [12]; [18] 99% | [12]; at 50.0 µM 99.3% | [12]; at 100.0 µM 89% | [13]; at 11.0 µM 98% | [13]; at 33.0 µM 99% | [13]; at 100.0 µM 90% | [14]; at 11.0 µM 99% | [14]; at 33.0 µM 99% | [14]; at 100.0 µM 92% | [1]; at 11.0 µM 98% | [1]; at 33.0 µM 99% | [1]; at 100.0 µM 93% | [15]; [18] 99% | [15]; at 50.0 µM 98.7% | [2]; at 11.0 µM 98% | [2]; at 33.0 µM 99% | [2]; at 100.0 µM 88%

O=C(/C=C\c1cccc(C(F)(F)F)c1)c1ccccc1
inactive: [16]; at 1.2 µM -3% | [16]; at 3.7 µM -2% | [16]; at 11.0 µM -1% | [16]; at 33.0 µM -3% | [16]; at 100.0 µM -3% | [4]; at 1.2 µM 1% | [4]; at 3.7 µM 0% | [4]; at 11.0 µM 3% | [4]; at 33.0 µM 4% | [4]; at 100.0 µM 9% | [5]; at 1.2 µM -3% | [5]; at 3.7 µM -1% | [5]; at 11.0 µM -3% | [5]; at 33.0 µM -2% | [5]; at 100.0 µM -4% | [6]; at 1.2 µM -3% | [6]; at 3.7 µM -3% | [6]; [17] -5% | [6]; at 11.0 µM -1% | [6]; at 33.0 µM -4% | [6]; [18] 40% | [6]; at 50.0 µM 20.3% | [6]; at 100.0 µM -1% | [7]; at 1.2 µM -4% | [7]; at 3.7 µM 0% | [7]; [17] -19% | [7]; at 11.0 µM 0% | [7]; at 33.0 µM 1% | [7]; [18] 3% | [7]; at 50.0 µM 20.1% | [7]; at 100.0 µM -5% | [8]; at 1.2 µM -2% | [8]; at 3.7 µM 1% | [8]; at 11.0 µM 2% | [8]; at 33.0 µM -2% | [8]; at 100.0 µM -3% | [9]; [17] 18% | [9]; [18] 59% | [9]; at 50.0 µM 36.4% | [10]; at 1.2 µM -2% | [10]; at 3.7 µM -11% | [10]; at 11.0 µM -5% | [10]; at 33.0 µM -5% | [10]; at 100.0 µM -10% | [11]; [17] 8% | [11]; [18] 10% | [11]; at 50.0 µM 1.55% | [12]; at 1.2 µM -2% | [12]; at 3.7 µM -6% | [12]; [17] 11% | [12]; at 11.0 µM -2% | [12]; at 33.0 µM -3% | [12]; [18] 49% | [12]; at 50.0 µM 26.1% | [12]; at 100.0 µM -9% | [13]; at 1.2 µM -2% | [13]; at 3.7 µM 0% | [13]; at 11.0 µM -2% | [13]; at 33.0 µM -2% | [13]; at 100.0 µM -4% | [14]; at 1.2 µM -2% | [14]; at 3.7 µM -2% | [14]; at 11.0 µM -2% | [14]; at 33.0 µM -3% | [14]; at 100.0 µM -1% | [1]; at 1.2 µM -2% | [1]; at 3.7 µM -3% | [1]; at 11.0 µM 1% | [1]; at 33.0 µM 0% | [1]; at 100.0 µM 3% | [2]; at 1.2 µM 0% | [2]; at 3.7 µM 1% | [2]; at 11.0 µM 7% | [2]; at 33.0 µM 22% | [2]; at 100.0 µM 57%
